This test can be described thus: viability loss in HEK293T cells – cell-based, CellTiter-Glo luminescence, dry powder, set 5, cytotoxicity control, dose response (AID 743147). A general note: Cellular ATP, detected with luciferase, serves as a proxy for viable cell number.

Each structure is given as a SMILES string. The source made the active and inactive calls.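 The calls were made as follows: active = ATP luminescence loss from cell killing, with fitted half-maximal dose at or below the top valid tested dose; inconclusive = flat curve with partial loss of 30 to 70%, or poor fit; inactive = the rest.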

As for `CC(=O)Nc1ccc(C2=NNC(=O)C[C@H]2C)cc1[N+](=O)[O-]`, the result was inactive.

`O=C1CN2Cc3c(ccc(Cl)c3Cl)N=C2N1`: the result was inactive.

For `COc1cc2c(cc1OC)-c1cc(=Nc3c(C)cc(C)cc3C)n(C)c(=O)n1CC2`, the call was inactive.

`C[C@@H]1CC(=O)NN=C1c1ccc(N2CCOCC2)cc1`: the outcome was inactive.

Take `CCN(CC)c1ccc(C2=NNC(=O)CC2C)cc1[N+](=O)[O-]` (stereo not drawn): the outcome was inactive.

Turning to `C[C@@H]1CC(=O)NN=C1c1ccc(Cl)cc1`, the outcome was inactive.

As for `CCN1N=C(c2ccc(N(CC)CC)cc2)[C@H](C)CC1=O`, the result was inactive.

For `Cn1c(NC(=O)c2ccccc2)nc2ccccc21`, the call was inactive.

With `C[C@@H]1CC(=O)NN=C1c1ccc(-c2cncnc2)cc1`, the call was inactive.

Turning to `C[C@@H]1CC(=O)NN=C1c1ccc(F)c(F)c1`, the call was inactive.

Regarding `C[C@@H]1CC(=O)NN=C1c1ccc(C2CCCCC2)cc1`, the call was inactive.

In the case of `C[C@@H]1CC(=O)NN=C1c1ccc(N2CCOCC2)c(F)c1`, the molecule was classed as inactive.

On to `C[C@H]1CC(=O)NN=C1c1ccc(N2CCOCC2)c(F)c1`, for which the molecule was classed as inactive.

Values taken from PubChem BioAssay AID743147 (Broad Institute, 2013).
